PPARg SRC-1 ag: PPARgamma agonists recruiting SRC-1 coactivator, primary screen, biochemical; Peroxisome proliferator-activated receptor gamma (Homo sapiens), P37231; actives 0.41% (n = 200,000); PPARgamma-SRC-1 coactivator recruitment biochemical assay; AID 631, 2007; activation, % at 8 µM; in the data active means activation above about 19%;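 further: 0% = DMSO and 100% = reference agonist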
Target sequence (P37231 whole entry, looked up): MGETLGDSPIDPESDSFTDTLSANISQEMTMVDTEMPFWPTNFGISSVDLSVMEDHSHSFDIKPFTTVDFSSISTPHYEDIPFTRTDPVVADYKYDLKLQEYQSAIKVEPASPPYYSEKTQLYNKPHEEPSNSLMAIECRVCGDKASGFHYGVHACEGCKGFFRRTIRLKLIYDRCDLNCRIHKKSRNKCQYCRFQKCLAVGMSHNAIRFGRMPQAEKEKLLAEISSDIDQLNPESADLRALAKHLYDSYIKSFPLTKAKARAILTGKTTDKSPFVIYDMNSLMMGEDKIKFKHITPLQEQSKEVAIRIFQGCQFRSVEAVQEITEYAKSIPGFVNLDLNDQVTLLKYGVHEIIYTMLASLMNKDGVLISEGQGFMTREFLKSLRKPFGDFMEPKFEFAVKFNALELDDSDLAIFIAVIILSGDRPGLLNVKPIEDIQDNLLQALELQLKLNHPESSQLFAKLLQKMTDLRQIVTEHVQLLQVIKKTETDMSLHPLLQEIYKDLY
TR-FRET SRC-2 ct: TR-FRET signal artefacts, primary screen, artefact control for PPARgamma SRC-2 agonist project, biochemical | AID 1049, 2008 | TR-FRET ratio at 8 µM | actives 0.4% (n = 200,000) | TR-FRET artefact counter-screen; hits give high values
SRC1 TRFRET art: TR-FRET detection interference compounds, primary screen, artefact control for PPARgamma SRC-1 recruitment agonists, biochemical, TR-FRET emission ratio. AID 1051, 2008. TR-FRET ratio at 8 µM. actives 0.34% (n = 99,000). TR-FRET detection artefact counter-screen; hits give high values; in the data active means TR-FRET ratio above about 2300
SRC3 TRFRET art: TR-FRET detection interference compounds, artefact control for PPARgamma SRC-3 recruitment agonists, biochemical, TR-FRET ratio | TR-FRET artefact counter-screen, PPARgamma/SRC-3 format; hits give high values | TR-FRET ratio at 8 µM | actives 0.39% (n = 99,000) | AID 1048, 2008
PPARg SRC-2 ag: agonists of PPARg-SRC-2 recruitment, primary screen, biochemical, HTS | activation, % at 8 µM | actives 0.34% (n = 200,000) | PPARgamma LBD-SRC-2 recruitment | AID 1032, 2008; in the data active means activation above about 22%;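 further: 0% = vehicle and 100% = reference agonist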
PPARg SRC3 recr: PPARgamma agonists recruiting SRC-3 coactivator, primary screen, biochemical; actives 0.26% (n = 200,000); Peroxisome proliferator-activated receptor gamma (Homo sapiens), P37231; biochemical PPARgamma/SRC-3 coactivator recruitment assay; activation, % at 8 µM; AID 731, 2007; in the data active means activation above about 23%;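 further: 0% = DMSO and 100% = reference agonist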
Starred values were filed as active, the others as inactive; / = not tested or not shown. Only some compounds are listed: those with a hit (about 0.9% of all), similar ones and a draw of the others. Unless noted, no stated cut-off is given here; in the data, active means TR-FRET ratio above about 2000; inactive means the rest.

SMILES	PPARg SRC-1 ag	TR-FRET SRC-2 ct	SRC1 TRFRET art	SRC3 TRFRET art	PPARg SRC-2 ag	PPARg SRC3 recr
O=C1c2ccccc2C(=O)C1c1ccc(O)cc1	21.3*	1592	2190	1745	4.9	4.8
CCNc1nc(NCC)nc(N/N=C(\C)c2ccc(OC)cc2)n1	5.6	1571	1537	1496	3.1	-1.3
COc1cnn(-c2ccccc2)c(=O)c1N(C)C	-4.4	1421	/	/	-4.7	25.8*
O=c1c2cnn(-c3ccccc3)c2nc(-c2ccco2)n1-c1ccccc1	-1.1	1611	/	/	10.5	6.5
Cc1cc(C(=O)N/N=C/c2cccc([N+](=O)[O-])c2O)n[nH]1	8.1	1799	2259	2114*	18.2	4.4
S=c1[nH]nc(Cc2cccc3ccccc23)o1	-7.7	1336	1581	1601	-6.6	2.6
Cc1ccc(-n2c(-c3nn(C)cc3Cl)n[nH]c2=S)cc1	4.1	1643	1918	1528	6.5	8.1
N#Cc1c(-c2cccnc2)c2c([nH]c1=S)CCCC2	8.7	1637	/	/	9.8	8.1
CC(C)[C@H](NC(=O)OC(C)(C)C)c1nnc(SCc2cccc(F)c2)o1	55.3*	1557	/	/	15.4	5.4
Cn1ncc([N+](=O)[O-])c1C(=O)N/N=C/c1ccc(F)cc1	20.9*	1691	1712	1850	7.9	4.4
Cc1ccc(NC(=O)CSc2nnc(-c3ccc(S(=O)(=O)N4CCCC4)cc3)o2)cc1C	20.9*	1464	/	/	-11.1	0.8
CN(C(=O)COC(=O)CNC(=O)C12CC3CC(CC(C3)C1)C2)C1CCS(=O)(=O)C1 (stereo not given)	-1.6	1582	1807	1561	0.8	6.0
O=c1[nH]c(CNCc2cccnc2)nc2ccccc12	6.5	1762	1916	1691	0.2	-0.3
COc1ccc(-c2cc(=O)c3ccccc3s2)cc1	0.5	1505	/	/	-4.4	0.5
COc1ccc(Oc2cnn(-c3ccccc3)c(=O)c2Br)cc1	15.2	1879	2169	1766	3.8	7.8
CC(=O)CC(=O)Nc1ncccn1	4.9	1778	1987	1716	-0.8	10.4
O=C(Nc1cccc(S(=O)(=O)NC2=NCCCCC2)c1)c1cc(-c2ccc(Cl)cc2)nc2ccccc12	0.4	1927	2062	2132*	9.0	4.0
CSc1cccc(NC(=S)N(CCCN2CCC(C)CC2)Cc2cccs2)c1	0.4	1497	1912	1734	3.0	0.3
CC(c1ccccc1)C1CC(=O)N(Cc2ccccc2)C1=O (stereo not given)	2.3	1409	1620	1638	2.7	3.8
COc1ccc2sc3ccccc3c(=O)c2c1	3.1	2220*	/	/	6.1	3.2
CC1CCN(S(=O)(=O)c2ccc3c(c2)oc(=O)n3CC(=O)N2c3ccccc3CC2C)CC1 (stereo not given)	9.7	2000*	/	/	16.4	8.9
CC(=O)Nc1cccc(NC(=O)c2ccc(C)c([N+](=O)[O-])c2)c1	9.3	1815	2324*	1862	5.0	3.0
Cc1ccc(C2C(C#N)=C(N)SC(N)=C2C#N)cc1	9.2	1666	/	/	4.5	10.0
COc1cc2c(cc1NC(=O)CSc1nnc(Cc3cccs3)n1C)oc1ccccc12	4.8	1490	/	/	1.9	-11.1
CN1/C(=C\C(=O)COc2ccc3c(c2)OCO3)C(C)(C)c2ccccc21	9.2	2258*	/	/	-3.8	0.2
SMILES	PPARg SRC-1 ag	TR-FRET SRC-2 ct	SRC1 TRFRET art	SRC3 TRFRET art	PPARg SRC-2 ag	PPARg SRC3 recr
C=CCn1c(SCc2ccc(C(=O)OC)cc2)nnc1-c1sc(N)nc1C	11.6	1972*	1914	1516	2.2	4.8
Cc1cc(C(=O)N/N=C/c2cn[nH]c2-c2ccccc2)cs1	6.5	1759	1622	1708	24.8*	7.0
Cc1onc(-c2ccccc2Cl)c1C(=O)Nc1nn[nH]n1	0.0	1475	1628	1461	5.0	-4.6
CCn1nc(C)c(CN2CCCC(CO)(Cc3cccc(Cl)c3)C2)c1C (stereo not given)	3.3	1566	1864	1621	1.4	0.5
Cc1ccc(NC(=O)CSc2ncnc3ccccc23)cc1S(=O)(=O)N1CCCCC1	4.7	1451	1842	2119*	0.8	4.8
CCOC(=O)c1c(-c2ccccc2)csc1NC(=O)c1cc(S(=O)(=O)N2CCOCC2)ccc1C	5.1	1857	1833	2203*	6.4	3.9
O=S(=O)(c1ccccc1)c1nc(-c2ccco2)oc1N1CCOCC1	26.1*	1561	/	/	5.1	2.9
C=CCOc1cccc(C2C(C(=O)c3ccc(C)o3)=C(O)C(=O)N2Cc2ccncc2)c1 (stereo not given)	13.1	2037*	/	/	15.8	22.9
N#Cc1c(N)sc(=S)c2c1CCCC2	12.4	2023*	/	/	18.6	20.6
O=C(NCCCN1CCCC1=O)c1ccc2c(c1)ncn2C1CCCCC1	-1.8	1531	1914	1645	22.0*	0.4
COc1ccccc1NC(=O)CSc1ncnc2c1oc1ccccc12	-4.8	1618	/	/	1.6	13.0
O=S1(=O)CC2N=C(N(Cc3ccc(F)cc3Cl)c3ccccc3F)SC2C1 (stereo not given)	3.1	1811	1784	1453	25.4*	-6.4
Cc1cc(Br)ccc1SCC(=O)OCC(=O)NC1CCCC1	3.7	1626	1787	1453	-0.4	6.2
CCn1c(=O)cc(OCC(=O)Nc2ccc(C)cn2)c2ccccc21	-4.8	1467	/	/	-1.1	-4.2
Cc1nc(N2CCN(S(=O)(=O)c3ccccc3C#N)CC2)c2c(-c3cccs3)csc2n1	-0.3	1511	2227	2725*	-0.7	-0.7
CCn1c(SCC(=O)Nc2ccc(Cl)cc2)nc2nc3c(cc2c1=O)CCCC3	0.0	2837*	1677	1898	68.0*	3.9
Cn1c(=O)c(C(=O)NC2CCCCCCC2)c(O)c2ccccc21	50.3*	1608	3217*	1661	7.6	-2.5
CCc1ccccc1NC(=S)N(CCc1ccncc1)C(C)C	-4.9	1429	1665	1441	-0.9	-1.0
O=C(Nn1c(-c2ccccc2)nc2ccccc2c1=O)c1ccco1	7.7	1556	/	/	5.0	3.3
N#Cc1cc2c(nc1SCc1ccc(Cl)cc1)CCCC2	-0.5	1440	/	/	1.2	-9.9
COc1ccc(C2=NN(C(=O)CN3CCCCC3)C(c3ccc(C)cc3)C2)cc1 (stereo not given)	1.8	1498	1708	1434	1.4	1.3
CCOC(=O)c1c(NC(=S)Nc2ccc(Cl)cc2)sc(C)c1C	1.9	1461	/	/	4.1	1.6
